Laboratory results taken from PubChem BioAssay (NCATS).
Inconclusive results are not listed. Where a call stands in place of a potency, no number is given. Activity calls are given as the source filed them. Unless noted, calls come from the whole dose curve; as a rule, active = well fitted curve in the direction sought with a large enough effect; inconclusive = small, poorly fitted or top-dose-only effect, or another doubt; inactive = no such curve, though single readings can be large; an effect the other way counts as inactive or inconclusive.

Legend:
[1] = target: Mitogen-activated protein kinase 10 (Mus musculus) (UniProt Q61831); experiment: JNK3 AlphaScreen Assay (AID 530; active = well fitted curve in either direction with a large enough effect, not every such curve was filed as active;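 note: kinase came from lysate of stimulated human HepG2 cells; signal reports phosphorylation of biotinylated GST-cJun 1-79 at Ser73 with 10 µM ATP; series mostly up to about 57 µM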)
How it was run: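 Phosphorylation of biotinylated GST-cJun(1-79) at Ser73 is measured by AlphaScreen proximity luminescence. Enzyme is JNK3 in HepG2 lysates activated with interleukin-1beta and tumor necrosis factor alpha; ATP is 10 uM final.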

[2] = target: Cytochrome P450 3A4 (Homo sapiens) (UniProt P08684); experiment: qHTS Assay for Inhibitors and Substrates of Cytochrome P450 3A4 (AID 884); note: nearly all actives have a fitted effect of over 50% in size; note: potency is the fitted concentration of half-maximal effect
Sequence of Cytochrome P450 3A4 (Homo sapiens) (P08684 whole entry, looked up): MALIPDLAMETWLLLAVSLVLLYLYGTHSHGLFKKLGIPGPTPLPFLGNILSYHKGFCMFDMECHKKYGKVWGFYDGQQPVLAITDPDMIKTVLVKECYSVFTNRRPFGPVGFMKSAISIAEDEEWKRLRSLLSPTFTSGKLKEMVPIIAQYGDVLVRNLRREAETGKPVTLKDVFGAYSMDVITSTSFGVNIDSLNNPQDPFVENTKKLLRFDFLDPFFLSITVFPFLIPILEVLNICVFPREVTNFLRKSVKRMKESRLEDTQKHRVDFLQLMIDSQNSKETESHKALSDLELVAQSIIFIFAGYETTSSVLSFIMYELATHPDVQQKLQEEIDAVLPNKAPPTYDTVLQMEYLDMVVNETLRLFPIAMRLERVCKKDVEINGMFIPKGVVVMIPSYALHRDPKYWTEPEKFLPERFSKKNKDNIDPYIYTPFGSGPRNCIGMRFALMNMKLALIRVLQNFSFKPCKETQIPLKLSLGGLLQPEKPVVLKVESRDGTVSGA
How it was run: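 Luminescent readout of luciferin produced by CYP3A4 (20 nM) dealkylation of Luciferin-PPXE, 25 uM (its KM). NADPH-driven reaction ran 60 min at RT after 10 min compound preincubation; data scaled to 57 uM ketoconazole as 100% inhibition.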

[3] = target: Calcium and integrin-binding protein 1 (Homo sapiens) (UniProt Q99828); experiment: Primary qHTS for Identification of Calcium Integrin Binding Protein 1 (CIB1) Competitor (AID 1508620);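 note: GST tagged CIB1 binding a fluorescein labelled alphaIIb integrin peptide tracer; top concentration of the series differs between compounds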
Sequence of Calcium and integrin-binding protein 1 (Homo sapiens) (Q99828 whole entry, looked up): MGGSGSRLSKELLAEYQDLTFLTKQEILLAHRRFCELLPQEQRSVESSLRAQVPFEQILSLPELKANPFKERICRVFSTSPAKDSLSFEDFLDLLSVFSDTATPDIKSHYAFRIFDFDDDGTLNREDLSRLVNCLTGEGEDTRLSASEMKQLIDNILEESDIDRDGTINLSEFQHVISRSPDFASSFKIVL
How it was run: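 Fluorescence polarization competition: CIB1-GST (1 uM final) preincubated with compound 15 min at room temperature, then FITC-labeled alphaIIb peptide (100 nM final) added for another 15 min. Polarization read at Ex 480/Em 540.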

[4] = target: Cytochrome P450 3A4 (Homo sapiens) (UniProt P08684); experiment: qHTS Assay for Activators of Cytochrome P450 3A4 (AID 885); note: nearly all actives have a fitted effect of over 65% in size; note: potency is the fitted concentration of half-maximal effect
How it was run: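 Luminescent readout of luciferin formed from 25 uM Luciferin-PPXE (KM level) by 20 nM CYP3A4 in 200 mM KPO4, with 60 min NADPH-driven reaction at room temperature after 10 min compound exposure. Ketoconazole (57 uM) defined 100% inhibition.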

Structure (SMILES) | outcome [1] | Potency [2] | Potency [3] | Potency [4]
CCCn1c(C)nc2c(NCCCN(CC)CC)nc(C)nc21 | inactive | inactive | inactive | –
Cc1nc(Nc2ccccc2)c2nc(-c3ccccc3)n(CCN3CCOCC3)c2n1 | inactive | 1.58 µM (active) | inactive | inactive
CCCn1c(-c2ccc(F)cc2)nc2c(NCCCN(C)C)nc(C)nc21 | inactive | inactive | inactive | –
Cc1nc(NCCO)c2nc(-c3ccccc3)n(CCCN(C)C)c2n1 | inactive | inactive | inactive | –
CCCn1c(C)nc2c(NCCN(C)C)nc(C)nc21 | inactive | inactive | inactive | –
CCCn1c(C)nc2c(N(C)CCN(C)C)nc(C)nc21 | inactive | inactive | inactive | –
CCCn1c(C)nc2c(NCCCCN(C)C)nc(C)nc21 | inactive | inactive | inactive | –
CCCCNc1nc(C)nc2c1nc(-c1ccccc1)n2C(C)CCCN(CC)CC (stereo unspecified) | inactive | 10 µM (active) | inactive | inactive
CCN1CCCC1Cn1c(-c2ccccc2)nc2c(NCCOC)nc(C)nc21 (stereo unspecified) | inactive | 20 µM (active) | inactive | inactive
CCCn1c(-c2ccc(F)cc2)nc2c(N3CCN(CCC(=O)OCC)CC3)nc(C)nc21 | inactive | 12.6 µM (active) | inactive | inactive
CCCn1c(C)nc2c(NC3CCN(Cc4ccccc4)CC3)nc(C)nc21 | inactive | inactive | inactive | –
CCN(CC)CCCC(C)n1c(-c2ccccc2)nc2c(NCCO)nc(C)nc21 (stereo unspecified) | inactive | inactive | inactive | –
Cc1nc(NCc2ccccc2)c2nc(-c3ccccc3)n(C3CCN(Cc4ccccc4)C3)c2n1 (stereo unspecified) | inactive | 3.98 µM (active) | inactive | inactive
Cc1nc(N2CCOCC2)c2nc(-c3ccccc3)n(CC(C)(C)CN(C)C)c2n1 | inactive | – | inactive | inactive
CCCCNc1nc(C)nc2c1nc(-c1ccccc1)n2CC(C)(C)CN(C)C | inactive | 10 µM (active) | inactive | inactive
Cc1nc(NCc2ccccc2)c2nc(-c3ccccc3)n(CCCN3CCCCC3C)c2n1 (stereo unspecified) | inactive | 5.01 µM (active) | inactive | inactive
Cc1nc(NCc2ccccc2)c2nc(-c3ccccc3)n(CC(C)(C)CN(C)C)c2n1 | inactive | 3.98 µM (active) | inactive | inactive
CCCn1c(-c2ccc(F)cc2)nc2c(N3CCC(N(C)C)C3)nc(C)nc21 (stereo unspecified) | inactive | – | inactive | inactive
CCCn1c(-c2ccc(F)cc2)nc2c(NCCN3CCSCC3)nc(C)nc21 | inactive | 20 µM (active) | inactive | inactive
CCCn1c(C)nc2c(NCCN3CCCC3)nc(C)nc21 | inactive | inactive | inactive | 15.8 µM (active)
CCN(CC)CCn1c(-c2ccccc2)nc2c(NCc3ccccc3)nc(C)nc21 | inactive | 12.6 µM (active) | inactive | inactive
COCCN(CCOC)c1nc(C)nc2c1nc(-c1ccccc1)n2CCN1CCOCC1 | inactive | 1 µM (active) | inactive | inactive
CCCCNc1nc(C)nc2c1nc(-c1ccccc1)n2CCN1CCCCC1 | inactive | 3.16 µM (active) | inactive | inactive
CCCn1c(-c2ccc(F)cc2)nc2c(NCC3CCN(C)CC3)nc(C)nc21 | inactive | – | inactive | inactive
Cc1nc(NC2CCCCC2)c2nc(-c3ccccc3)n(CCCN(C)C)c2n1 | inactive | – | inactive | inactive
CCCn1c(C)nc2c(Nc3ccccc3)nc(C)nc21 | inactive | – | inactive | inactive
CCCn1c(-c2ccc(F)cc2)nc2c(N(C)CCN(C)C)nc(C)nc21 | inactive | – | inactive | inactive
CCCCNc1nc(C)nc2c1nc(-c1ccccc1)n2CCN(C)C | inactive | – | inactive | inactive
CCCn1c(-c2ccc(F)cc2)nc2c(NC(C)CCCN(CC)CC)nc(C)nc21 (stereo unspecified) | inactive | 10 µM (active) | inactive | inactive
